# Data as given in PubChem BioAssay (EPA / NIEHS).
# Several values for one entry are separate records, joined by “and”; a condition that tells them apart may be missing. Equal entries are not always repeated. Inconclusive results are not listed. The source holds several records for some structures; these can differ, active in one and inactive in another. Activity calls are given as the source filed them. The calls were made as follows, unless noted: active = hit-call score of the fitted dose curve at least 0.9, where 1 is the maximum; inconclusive = response in the unintended direction; inactive = score below 0.9.
# How the values were obtained:
# [1] = target: human Peroxisome Proliferator-activated Receptor alpha (PPARa), PPARA (gene 5465) (UniProt Q07869); assay: ATG_PPARa_TRANS: Attagene TRANS-FACTORIAL HepG2 Assay for human Peroxisome Proliferator-activated Receptor alpha (PPARa) (AID 2283001);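 as to AC50: potency for gain of reporter signal over DMSO so agonist or activator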
# Outline: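 Gain-of-signal endpoint: reporter mRNA induction relative to DMSO, detected by fluorescent RT-PCR and capillary electrophoresis. HepG2 cells transiently carried GAL4-UAS-driven reporter units plus NR-Gal4 fusion; exposure lasted 24 h.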
# [2] = target: human Peroxisome Proliferator-activated Receptor delta (PPARd), PPARD (gene 5467) (UniProt Q03181); assay: ATG_PPARd_TRANS: Attagene TRANS-FACTORIAL HepG2 Assay for human Peroxisome Proliferator-activated Receptor delta (PPARd) (AID 2283002)
# Outline: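 Measured quantity: GAL4-UAS reporter transcript induction in HepG2 after 24 h chemical dosing, with NR-Gal4 chimeras supplied by transient transfection. Detection by RT-PCR and capillary electrophoresis; upward fit against DMSO.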
# [3] = read-out: Intercellular Adhesion Molecule 1 (ICAM1), ICAM1 (gene 3383); assay: BSK_3C_ICAM1: BioMAP Diversity Plus: 3C Assay for Intercellular Adhesion Molecule 1 (ICAM1) Biomarker Activity (AID 2283003; active = hit-call score of the fitted dose curve at least 0.9, where 1 is the maximum; inactive = score below 0.9); settings: primary human endothelial cells (HUVEC); actives raise or lower the signal
# Outline: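 HUVEC primary cells stimulated under 3C conditions; ICAM1 measured by ELISA 24 h after compound dosing. Curves fitted bidirectionally against the DMSO baseline. Overt cytotoxicity checked by SRB staining of parallel cultures.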
# [4] = BSK_3C_Proliferation: Cell Proliferation Assessment in the BioMAP Diversity Plus: 3C Assay (AID 2283006; active = hit-call score of the fitted dose curve at least 0.9, where 1 is the maximum; inactive = score below 0.9;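 as to AC50: potency may reflect either rise or fall in cell number versus DMSO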); settings: primary human endothelial cells (HUVEC)
# Outline: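 Subconfluent HUVEC (3C system) cultured with chemical; relative cell number read at 48 h by sulforhodamine B total-protein staining (0.1% SRB after 10% TCA fixation, 560 nm). Bidirectional fit relative to DMSO.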
# [5] = target: Peroxisome proliferator-activated receptor gamma (Homo sapiens) (UniProt P37231); assay: ATG_PPARg_TRANS: Attagene TRANS-FACTORIAL HepG2 Assay for human Peroxisome Proliferator-activated Receptor-gamma (PPARg) (AID 2283007)
# Outline: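 HepG2 cells transiently transfected with multiplexed GAL4-UAS reporter units and exogenous chimeric NR-Gal4 proteins; reporter mRNA quantified after 24 h compound exposure by RT-PCR, fluorescent labelling, HpaI digestion and capillary electrophoresis; gain-of-signal fitted versus DMSO baseline.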
# [6] = target: Nuclear receptor subfamily 1 group I member 2 (Homo sapiens) (UniProt O75469); assay: ATG_PXR_TRANS: Attagene TRANS-FACTORIAL HepG2 Assay for human Pregnane X Receptor (PXR) (AID 2283008)
# Outline: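 Read-out is fluorescence of labelled reporter cDNA fragments separated by capillary electrophoresis after RT-PCR and HpaI digestion. Source: HepG2 cells carrying PXR-GAL4/UAS reporter constructs, treated 24 h; activity fitted upward relative to DMSO.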
# [7] = target: human Retinoic Acid Receptor beta (RARb), RARB (gene 5915) (UniProt P10826); assay: ATG_RARb_TRANS: Attagene TRANS-FACTORIAL HepG2 Assay for human Retinoic Acid Receptor beta (AID 2283004)
# Outline: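 Readout is reporter mRNA induction: RNA reverse-transcribed, PCR-amplified, FAM-labelled, HpaI-cut and resolved by capillary electrophoresis. Transiently transfected HepG2 cells carrying exogenous NR–Gal4 chimeras were dosed for 24 h; activity fitted upward relative to DMSO.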
# [8] = target: Retinoic acid receptor alpha (Homo sapiens) (UniProt P10276); assay: ATG_RARa_TRANS: Attagene TRANS-FACTORIAL HepG2 Assay for human Retinoic Acid Receptor alpha (RARa) (AID 2283005);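 as to AC50: potency for increased reporter signal meaning RARa activation over DMSO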
# Outline: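 HepG2 cells transiently transfected with multiple reporter units expressing chimeric RARα-GAL4 fusion, with GAL4-UAS-driven reporters. After 24 h compound exposure, reporter mRNA induction quantified by RT-PCR and capillary electrophoresis with fluorescent labeling; gain-of-signal fitted relative to DMSO control.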
# [9] = target: human Retinoic Acid Receptor gamma (RARg), RARG (gene 5916) (UniProt P13631); assay: ATG_RARg_TRANS: Attagene TRANS-FACTORIAL HepG2 Assay for human Retinoic Acid Receptor gamma (RARg) (AID 2283009)
# Outline: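 HepG2 transiently transfected with GAL4-UAS reporter units and chimeric NR-Gal4 constructs; 24 h compound exposure. Reporter mRNA quantified by RT-PCR, FAM labeling, HpaI digestion and capillary electrophoresis; gain-of-signal versus DMSO.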
# [10] = target: human RAR-related Orphan Receptor beta (RORb), RORB (gene 6096) (UniProt Q92753); assay: ATG_RORb_TRANS: Attagene TRANS-FACTORIAL HepG2 Assay for human RAR-related Orphan Receptor beta (RORb) (AID 2283010)
# Outline: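 HepG2 cells transiently transfected with GAL4-UAS reporter units expressing chimeric NR-Gal4 protein; reporter mRNA measured 24 h after dosing by RT-PCR, 6-FAM labelling and capillary electrophoresis. Gain-of-signal fitted relative to DMSO baseline.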
# Chain of human Peroxisome Proliferator-activated Receptor alpha (PPARa), PPARA (gene 5465) (Q07869 whole entry, looked up, the tested form may be a part): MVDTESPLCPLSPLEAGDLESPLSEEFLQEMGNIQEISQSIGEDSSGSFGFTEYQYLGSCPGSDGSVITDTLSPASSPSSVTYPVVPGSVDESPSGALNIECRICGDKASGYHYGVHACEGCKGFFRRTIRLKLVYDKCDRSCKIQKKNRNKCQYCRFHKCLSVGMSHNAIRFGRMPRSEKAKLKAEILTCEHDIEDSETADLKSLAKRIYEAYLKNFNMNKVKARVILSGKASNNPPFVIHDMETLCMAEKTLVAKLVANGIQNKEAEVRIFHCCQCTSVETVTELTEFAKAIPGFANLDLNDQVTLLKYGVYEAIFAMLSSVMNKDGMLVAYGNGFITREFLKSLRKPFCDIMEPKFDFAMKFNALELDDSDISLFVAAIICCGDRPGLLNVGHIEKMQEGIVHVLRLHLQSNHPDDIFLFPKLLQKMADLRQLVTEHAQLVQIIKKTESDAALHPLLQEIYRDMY
# Chain of human Retinoic Acid Receptor beta (RARb), RARB (gene 5915) (P10826 whole entry, looked up, the tested form may be a part): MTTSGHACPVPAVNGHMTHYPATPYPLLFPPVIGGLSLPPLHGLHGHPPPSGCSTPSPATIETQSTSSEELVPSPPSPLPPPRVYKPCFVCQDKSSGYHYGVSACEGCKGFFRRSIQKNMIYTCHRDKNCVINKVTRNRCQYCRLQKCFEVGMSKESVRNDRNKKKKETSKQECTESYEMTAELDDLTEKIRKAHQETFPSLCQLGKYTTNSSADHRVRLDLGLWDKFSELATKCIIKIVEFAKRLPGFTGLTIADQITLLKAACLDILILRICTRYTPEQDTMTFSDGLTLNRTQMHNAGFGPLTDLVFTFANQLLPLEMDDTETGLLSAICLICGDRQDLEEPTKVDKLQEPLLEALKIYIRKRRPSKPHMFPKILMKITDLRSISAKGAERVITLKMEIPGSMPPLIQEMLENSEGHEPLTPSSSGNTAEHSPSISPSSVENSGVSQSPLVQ
# Chain of human RAR-related Orphan Receptor beta (RORb), RORB (gene 6096) (Q92753 whole entry, looked up, the tested form may be a part): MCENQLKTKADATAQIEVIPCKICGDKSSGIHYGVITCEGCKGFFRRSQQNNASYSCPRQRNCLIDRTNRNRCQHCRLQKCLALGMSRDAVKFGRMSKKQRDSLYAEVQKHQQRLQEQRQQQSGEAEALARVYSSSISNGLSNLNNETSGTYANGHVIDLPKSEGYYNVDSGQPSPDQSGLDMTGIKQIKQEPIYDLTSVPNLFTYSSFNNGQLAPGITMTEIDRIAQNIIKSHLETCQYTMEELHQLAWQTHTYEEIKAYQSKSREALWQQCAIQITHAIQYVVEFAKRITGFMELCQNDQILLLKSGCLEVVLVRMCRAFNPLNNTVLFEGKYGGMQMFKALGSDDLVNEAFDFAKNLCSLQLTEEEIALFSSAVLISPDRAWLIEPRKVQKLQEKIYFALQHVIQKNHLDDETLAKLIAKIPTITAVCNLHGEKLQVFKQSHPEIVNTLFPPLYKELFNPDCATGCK
# Chain of human Peroxisome Proliferator-activated Receptor delta (PPARd), PPARD (gene 5467) (Q03181 whole entry, looked up, the tested form may be a part): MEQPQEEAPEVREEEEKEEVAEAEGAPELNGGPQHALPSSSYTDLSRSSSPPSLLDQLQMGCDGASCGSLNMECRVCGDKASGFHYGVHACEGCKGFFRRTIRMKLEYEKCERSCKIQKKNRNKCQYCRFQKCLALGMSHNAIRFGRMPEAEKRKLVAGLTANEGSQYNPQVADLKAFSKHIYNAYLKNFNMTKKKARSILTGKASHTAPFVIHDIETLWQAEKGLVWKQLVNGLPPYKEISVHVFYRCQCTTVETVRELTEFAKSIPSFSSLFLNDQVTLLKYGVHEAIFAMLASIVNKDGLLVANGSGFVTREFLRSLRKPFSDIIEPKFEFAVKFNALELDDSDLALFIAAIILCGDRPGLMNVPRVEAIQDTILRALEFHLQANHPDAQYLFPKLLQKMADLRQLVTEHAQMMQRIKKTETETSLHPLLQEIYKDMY
# Chain of Nuclear receptor subfamily 1 group I member 2 (Homo sapiens) (O75469 whole entry, looked up, the tested form may be a part): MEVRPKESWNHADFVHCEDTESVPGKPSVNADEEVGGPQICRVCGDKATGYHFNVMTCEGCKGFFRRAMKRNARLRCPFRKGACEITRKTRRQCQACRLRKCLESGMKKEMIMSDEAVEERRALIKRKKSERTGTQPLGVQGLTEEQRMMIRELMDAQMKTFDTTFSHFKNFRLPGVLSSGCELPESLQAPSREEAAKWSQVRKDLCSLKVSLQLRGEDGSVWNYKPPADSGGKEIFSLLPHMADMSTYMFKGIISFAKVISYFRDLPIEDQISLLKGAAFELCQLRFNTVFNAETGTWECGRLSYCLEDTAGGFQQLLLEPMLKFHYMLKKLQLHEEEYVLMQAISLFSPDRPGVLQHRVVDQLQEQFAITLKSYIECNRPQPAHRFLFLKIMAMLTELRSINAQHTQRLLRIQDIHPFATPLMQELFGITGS
# Chain of human Retinoic Acid Receptor gamma (RARg), RARG (gene 5916) (P13631 whole entry, looked up, the tested form may be a part): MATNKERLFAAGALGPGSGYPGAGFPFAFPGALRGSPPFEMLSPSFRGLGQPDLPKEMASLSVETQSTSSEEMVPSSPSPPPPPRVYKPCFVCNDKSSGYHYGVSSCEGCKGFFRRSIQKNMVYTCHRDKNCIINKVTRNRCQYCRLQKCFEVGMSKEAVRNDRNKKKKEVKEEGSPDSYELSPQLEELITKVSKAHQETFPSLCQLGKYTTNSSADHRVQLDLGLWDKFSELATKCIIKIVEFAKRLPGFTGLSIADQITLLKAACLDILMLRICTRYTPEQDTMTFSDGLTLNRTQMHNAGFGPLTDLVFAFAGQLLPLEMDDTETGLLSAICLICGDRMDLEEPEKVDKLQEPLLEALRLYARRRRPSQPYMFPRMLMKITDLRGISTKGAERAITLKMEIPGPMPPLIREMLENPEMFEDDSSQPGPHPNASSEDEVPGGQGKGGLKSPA
# Chain of Peroxisome proliferator-activated receptor gamma (Homo sapiens) (P37231 whole entry, looked up, the tested form may be a part): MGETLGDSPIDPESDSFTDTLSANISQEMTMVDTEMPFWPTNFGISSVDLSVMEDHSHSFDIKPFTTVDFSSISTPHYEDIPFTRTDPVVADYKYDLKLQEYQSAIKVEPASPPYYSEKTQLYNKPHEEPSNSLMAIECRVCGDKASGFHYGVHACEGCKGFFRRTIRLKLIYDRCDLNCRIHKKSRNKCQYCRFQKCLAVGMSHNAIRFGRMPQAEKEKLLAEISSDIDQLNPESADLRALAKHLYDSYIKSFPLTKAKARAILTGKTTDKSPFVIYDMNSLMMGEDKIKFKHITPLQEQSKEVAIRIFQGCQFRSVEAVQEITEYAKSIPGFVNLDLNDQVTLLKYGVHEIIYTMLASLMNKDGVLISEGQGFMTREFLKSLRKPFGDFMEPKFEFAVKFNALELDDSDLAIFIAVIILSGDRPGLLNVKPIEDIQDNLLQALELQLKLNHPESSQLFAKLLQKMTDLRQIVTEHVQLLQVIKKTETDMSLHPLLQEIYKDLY
# Chain of Retinoic acid receptor alpha (Homo sapiens) (P10276 whole entry, looked up, the tested form may be a part): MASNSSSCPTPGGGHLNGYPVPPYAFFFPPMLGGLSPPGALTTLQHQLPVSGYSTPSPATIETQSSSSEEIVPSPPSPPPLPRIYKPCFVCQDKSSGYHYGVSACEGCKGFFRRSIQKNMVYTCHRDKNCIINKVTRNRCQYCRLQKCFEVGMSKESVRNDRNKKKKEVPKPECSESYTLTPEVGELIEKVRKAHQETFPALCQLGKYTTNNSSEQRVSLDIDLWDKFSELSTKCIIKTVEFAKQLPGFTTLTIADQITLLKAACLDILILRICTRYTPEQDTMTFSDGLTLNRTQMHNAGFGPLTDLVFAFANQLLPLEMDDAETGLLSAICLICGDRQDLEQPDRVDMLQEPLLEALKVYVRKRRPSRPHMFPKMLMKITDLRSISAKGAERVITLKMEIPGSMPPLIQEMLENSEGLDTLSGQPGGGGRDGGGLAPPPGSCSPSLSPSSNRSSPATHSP
smiles,measurement,setting,value
CCNc1nc(Cl)nc(NC(C)C)n1,outcome,[1],inactive
same,outcome,[2],inactive
same,outcome,[3],inactive
same,outcome,[4],inactive
same,outcome,[5],inactive
same,AC50,[6],24.7 µM (active) and 26.1 µM (active) and 28.1 µM (active)
same,outcome,[6],inactive
CCCN(CCC)c1c([N+](=O)[O-])cc(S(N)(=O)=O)cc1[N+](=O)[O-],AC50,[1],55.3 µM (active)
same,outcome,[1],inactive
same,outcome,[2],inactive
same,AC50,[3],41.3 µM (active) [middle of 4 runs]
same,outcome,[7],inactive
same,outcome,[8],inactive
same,AC50,[4],30.8 µM (active) [middle of 4 runs]
same,outcome,[5],inactive
same,AC50,[6],171 nM (active) and 119 nM (active) and 3.04 µM (active)
same,outcome,[9],inactive
same,outcome,[10],inactive
Fc1ccc(Oc2ccnc3cc(Cl)cc(Cl)c23)cc1,outcome,[1],inactive
same,outcome,[2],inactive
same,AC50,[3],29.9 µM (active)
same,outcome,[7],inactive
same,outcome,[8],inactive
same,AC50,[4],24.4 µM (active)
same,outcome,[5],inactive
same,outcome,[6],inactive
same,outcome,[9],inactive
COC(=O)C=C(C)OP(=O)(OC)OC,outcome,[2],inactive
same,outcome,[3],inactive
same,outcome,[7],inactive
same,outcome,[8],inactive
same,outcome,[4],inactive
same,outcome,[5],inactive
same,outcome,[6],inactive
same,outcome,[10],inactive
CCOc1cc(Oc2ccc(C(F)(F)F)cc2Cl)ccc1[N+](=O)[O-],outcome,[3],inactive
same,outcome,[7],inactive
same,AC50,[4],13.4 µM (active)
same,AC50,[5],13.5 µM (active)
same,outcome,[6],inactive
N#CC(CCc1ccc(Cl)cc1)(Cn1cncn1)c1ccccc1 (configuration not stated),outcome,[2],inactive
same,outcome,[3],inactive
same,outcome,[7],inactive
same,outcome,[8],inactive
same,AC50,[4],14.1 µM (active)
same,outcome,[5],inactive
same,outcome,[6],inactive
same,outcome,[9],inactive
N#Cc1cc(Br)c(O)c(Br)c1,AC50,[1],15.9 µM (active)
same,outcome,[3],inactive
same,AC50,[4],15.8 µM (active)
same,AC50,[5],29.9 µM (active)
same,outcome,[6],inactive
CC(C)(C)c1ccc(CSc2cnn(C(C)(C)C)c(=O)c2Cl)cc1,outcome,[1],inactive
same,outcome,[3],inactive
same,outcome,[7],inactive
same,outcome,[8],inactive
same,AC50,[4],9.12 µM (active)
same,AC50,[5],10.5 µM (active)
same,outcome,[6],inactive
same,outcome,[9],inactive
CCOC(=O)C(Cl)Cc1cc(-n2nc(C)n(C(F)F)c2=O)c(F)cc1Cl (configuration not stated),outcome,[1],inactive
same,outcome,[3],inactive
same,outcome,[7],inactive
same,outcome,[4],inactive
same,AC50,[5],50 µM (active)
same,outcome,[6],inactive
C=CCC1=C(C)[C@@H](OC(=O)[C@@H]2[C@@H](C=C(C)C)C2(C)C)CC1=O,outcome,[1],inactive
same,outcome,[3],inactive
same,AC50,[8],4.08 µM (active)
same,AC50,[4],33.2 µM (active)
same,AC50,[5],9.45 µM (active)
same,outcome,[6],inactive
same,outcome,[9],inactive
O=C(O)c1nc(Cl)ccc1Cl,outcome,[1],inactive
same,outcome,[3],inactive
same,outcome,[4],inactive
same,outcome,[6],inactive
same,outcome,[10],inactive
COc1cnc(OC)n2nc(NS(=O)(=O)c3c(OCC(F)F)cccc3C(F)(F)F)nc12,outcome,[3],inactive
same,outcome,[4],inactive
same,outcome,[5],inactive
same,AC50,[6],11.8 µM (active)
same,outcome,[6],inactive
same,outcome,[10],inactive
COc1nc(C)nc(NC(=O)NS(=O)(=O)c2ccccc2Cl)n1,outcome,[1],inactive
same,outcome,[3],inactive
same,outcome,[7],inactive
same,outcome,[8],inactive
same,outcome,[4],inactive
same,outcome,[5],inactive
same,outcome,[6],inactive
same,outcome,[9],inactive
CS/C(C)=N/OC(=O)N(C)SN(C)C(=O)O/N=C(\C)SC,AC50,[3],31.6 µM (active)
same,outcome,[7],inactive
same,AC50,[4],5.82 µM (active)
same,outcome,[5],inactive
same,outcome,[9],inactive
CNC(=O)ON=CC(C)(C)SC,outcome,[1],inactive
same,outcome,[3],inactive
same,outcome,[7],inactive
same,outcome,[8],inactive
same,outcome,[4],inactive
same,outcome,[5],inactive
same,outcome,[6],inactive
same,outcome,[10],inactive
CCc1nn(C)c(C(=O)NCc2ccc(C(C)(C)C)cc2)c1Cl,outcome,[1],inactive
same,outcome,[3],inactive
same,outcome,[7],inactive
same,outcome,[8],inactive
same,AC50,[4],15.6 µM (active)
same,outcome,[5],inactive
same,outcome,[6],inactive
same,outcome,[9],inactive
CCCCC(CC)COC(=O)c1ccccc1C(=O)OCC(CC)CCCC (configuration not stated),outcome,[1],inactive
same,outcome,[3],inactive
same,outcome,[8],inactive
same,AC50,[4],12.7 µM (active)
same,AC50,[5],39 µM (active)
same,AC50,[6],32.9 µM (active)
same,outcome,[9],inactive
COC(=O)c1ccccc1C(=O)OC,outcome,[1],inactive
same,outcome,[3],inactive
same,outcome,[7],inactive
same,outcome,[8],inactive
same,outcome,[4],inactive
same,outcome,[5],inactive
same,outcome,[6],inactive
same,outcome,[10],inactive
CC1COC(Cn2cncn2)(c2ccc(Oc3ccc(Cl)cc3)cc2Cl)O1 (configuration not stated),outcome,[2],inactive
same,AC50,[3],36.2 µM (active)
same,outcome,[7],inactive
same,outcome,[8],inactive
same,AC50,[4],24.6 µM (active)
same,outcome,[5],inactive
same,outcome,[6],inactive
same,outcome,[9],inactive
CCON=C(CC)C1=C(O)CC(c2c(C)cc(C)cc2C)CC1=O (configuration not stated),outcome,[3],inactive
same,outcome,[7],inactive
same,outcome,[8],inactive
same,outcome,[4],inactive
same,outcome,[5],inactive
same,outcome,[6],inactive
same,outcome,[9],inactive
same,outcome,[10],inactive
C#CCOS(=O)OC1CCCCC1Oc1ccc(C(C)(C)C)cc1 (configuration not stated),outcome,[2],inactive
same,outcome,[3],inactive
same,AC50,[4],9.9 µM (active)
same,outcome,[5],inactive
same,outcome,[6],inactive
same,outcome,[9],inactive
same,outcome,[10],inactive
COC(=O)C(C)Oc1ccc(Oc2ccc(Cl)cc2Cl)cc1 (configuration not stated),AC50,[1],17.4 µM (active) and 17.6 µM (active) and 17.2 µM (active)
same,outcome,[3],inactive
same,outcome,[7],inactive
same,outcome,[8],inactive
same,outcome,[4],inactive
same,AC50,[5],35.2 µM (active) and 20.8 µM (active) and 40 µM (active)
same,outcome,[6],inactive
same,outcome,[9],inactive
same,outcome,[10],inactive
CC(Oc1ccc(Cl)cc1Cl)C(=O)O (configuration not stated),outcome,[1],inactive
same,outcome,[3],inactive
same,outcome,[7],inactive
same,outcome,[8],inactive
same,outcome,[4],inactive
same,AC50,[5],39.1 µM (active)
same,outcome,[6],inactive
same,outcome,[9],inactive
COP(N)(=O)SC (configuration not stated),outcome,[1],inactive
same,outcome,[3],inactive
same,outcome,[8],inactive
same,outcome,[4],inactive
same,outcome,[5],inactive
same,outcome,[6],inactive
same,outcome,[9],inactive
same,outcome,[10],inactive
CCOC(=O)CC(SP(=S)(OC)OC)C(=O)OCC (configuration not stated),outcome,[1],inactive
same,outcome,[3],inactive
same,outcome,[4],inactive
same,AC50,[5],14.2 µM (active) and 25.1 µM (active)
same,AC50,[6],1.53 µM (active)
same,outcome,[6],inactive
CCCCNC(=O)n1c(NC(=O)OC)nc2ccccc21,outcome,[1],inactive
same,outcome,[3],inactive
same,outcome,[8],inactive
same,AC50,[4],11.2 µM (active)
same,outcome,[5],inactive
same,outcome,[6],inactive
same,outcome,[9],inactive
Cc1c(F)c(F)c(COC(=O)C2C(/C=C(\Cl)C(F)(F)F)C2(C)C)c(F)c1F (configuration not stated),outcome,[1],inactive
same,outcome,[3],inactive
same,outcome,[7],inactive
same,AC50,[8],36.7 µM (active)
same,AC50,[4],20 µM (active)
same,outcome,[5],inactive
same,AC50,[6],22.6 µM (active)
same,outcome,[9],inactive
same,outcome,[10],inactive
Cc1cc(Cl)ccc1OCC(=O)O,outcome,[1],inactive
same,outcome,[3],inactive
same,outcome,[4],inactive
same,outcome,[5],inactive
same,outcome,[6],inactive
same,outcome,[10],inactive
O=C(O)COc1nc(Cl)c(Cl)cc1Cl,outcome,[2],inactive
same,outcome,[3],inactive
same,outcome,[7],inactive
same,outcome,[8],inactive
same,outcome,[4],inactive
same,AC50,[5],50 µM (active)
same,outcome,[6],inactive
same,outcome,[9],inactive
COP(=S)(OC)Oc1nc(Cl)c(Cl)cc1Cl,outcome,[3],inactive
same,outcome,[7],inactive
same,outcome,[8],inactive
same,AC50,[4],31.9 µM (active)
same,AC50,[5],16 µM (active)
same,outcome,[6],inactive
same,outcome,[9],inactive
